40 sequences from the supplement of paper PMC6555819 can be followed below.

For the assay, the system named is LXRb:RXRa (NR concentration 270 nM, RXRa partner concentration 90 nM). In words: PBM binding z-score (relative to random genomic background probes); higher = stronger binding; sequences stand for … in GC…GCGATTGACAGCGTAGAATGAAGG
The essentials:
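Binding buffer was PBS pH 7.4 with 2% milk, 0.02% Triton X-100, 1 mM DTT, 0.2 mg/mL BSA and 0.4 mg/ml salmon testes DNA. In it, ligand-free nuclear receptor dimers were incubated 1 h on custom Agilent 4×180K protein-binding microarrays carrying double-stranded probes. Antibodies against each partner (one per run) detected binding, and z-scores were calculated against random background probes after regression normalization of scanned fluorescence.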
GCTAGCAGGCCATTTGAGTCACTCAATGACGGGC displayed a PBM binding z-score of -1.05.

Turning to TAGCCTAGGTCATTCAGGGGCCAGTATAGAAAGC, the PBM binding z-score came out at 3.2.

As for ATCTCTAGTTAAAGTTCAGTGAAAGATCGATAGA, the PBM binding z-score amounted to 1.57.

ATATGTAGGTTAGCTGGGTTCATTCAGACTAGGC showed a PBM binding z-score of 2.2.

TCTATTAGTTCATTAGGGCAACCGAAACAGCGGA gave a PBM binding z-score of 1.29.

In turn, CCTGCTAGGTCATGGTCCGCTAATCTACAGTATG returned a PBM binding z-score of 1.67.

In the case of TGTAGCAGGCCAGAGGGTCACTCAAGAGGTACGG, the PBM binding z-score was 0.665.

The sequence CGAACTAGGTCAGAACAAGACAGTGAAGGATGAT displayed a PBM binding z-score of 0.588.

For ATCTCTAGGTAACAAGTTGAGTGAAAGAGAGGAC, the PBM binding z-score is 0.114.

As for AGTCAAAGCTCAGGACGAGGTAACGTAAAGCACG, the PBM binding z-score was -0.561.

With ACTAGTTGGTCAGCTGAGGTCAGACACAATTCGG, the PBM binding z-score stood at 2.03.

In turn, CCTTACGGGTCACGCGGTTATAGCACGACGAGCG came in with a PBM binding z-score of 3.64.

In turn, TCTTGTAGAGCAAGCAGGTTAAGAAAGCCTGAGT returned a PBM binding z-score of -0.282.

ATACCAAGGGGATCGTGAGGTCGTTGATACTAAC came in with a PBM binding z-score of 1.26.

AGTCAAAGTTCAGGTCGAGGTAACGTAAAGCACG came in with a PBM binding z-score of 2.47.

In turn, CCAGACAGGTGAGAAGGTAACCCAGCCTCGATTA had a PBM binding z-score of 0.148.

Regarding CCTAGCAGGCCAATCTGGGTCACTCAAGGCTTGA, the PBM binding z-score stood at 0.851.

In turn, TCATATAGGTACAGGTGAAAGTCGAACGATATGA gave a PBM binding z-score of 0.777.

In the case of CAAACTAGGTCAAGGACAAAGTCGGTTTGTGCCA, the PBM binding z-score came to 1.43.

In turn, TCAAATAGGTAATACAGGTGAAAGTCGGCATCTA had a PBM binding z-score of 0.892.

GCTTGTAGATCGAGGTTAAGAAAGACTAAGCTAA: the PBM binding z-score came to 0.65.

In the case of ACTATTAGTTCAGACGAGGGCAACCGATAGGTTG, the PBM binding z-score is 0.453.

Turning to AATATTAGTTGAGACGAGGGCAACCGATAGGTTG, the PBM binding z-score turned out to be 0.306.

With GCATATAGGTAATACAAGGTGATAGTCCGATTGT, the PBM binding z-score is -0.116.

Regarding CCTACTGGTCCACGAAAGGTCATTGATTCAGTGA, the PBM binding z-score is 4.6.

On to GCGAGTGGGGCATCAGCAGGTTACCATAACTTAA, for which the PBM binding z-score was found to be 1.15.

Turning to AGAATGAGGTTGTTAAGATCAGGGAATTGCGGTC, the PBM binding z-score is -0.0376.

In the case of TCCAGCAGGCCAGAGGGTCACTCAAGAGGTACGG, the PBM binding z-score is 1.18.

Sequence GCTTGTAGATAAAGGTTAAGAAAGACTAAGCTAA came in with a PBM binding z-score of 1.54.

CAGCCTAGGTCTGGGCCAGTATAGGAGGAACGTT showed a PBM binding z-score of -1.05.

Take CCTAGTTGGTCGAGGTCACACACGCTATAGGTAC: the PBM binding z-score came out at 3.65.

On to ACTCGGAGCACAAAGGTCAGAGCTACGCCAGTGA, for which the PBM binding z-score was 3.11.

Turning to TCATATAGGTAAAAGGTGAAAGTCGGTGTGGTAA, the PBM binding z-score came out at 2.29.

The sequence CCTCGGAGGCCAGAAGGTCAGAGCTGTCCGCTTT registered a PBM binding z-score of 0.993.

TATACAGGGTCAAAGGCCCGAGTACGAATGTCGA yielded a PBM binding z-score of 4.39.

Consider CGTCCAAGGTCAATGCTCGGTCAGTGAAAGCATT, for which the PBM binding z-score is 4.04.

In turn, TCTATTACTTGAAGGGCAACCGACGAGTCCGTTT came in with a PBM binding z-score of 1.19.

For CCGAGTAGTTTATGGGGCATTCAGGCAACGGTGA, the PBM binding z-score amounted to 0.53.

Sequence TCGAGTAGATTAGTCGGGGCATTCAGCCAACATA showed a PBM binding z-score of 0.225.

The sequence CGTCCAAGATCAGCAGGTCAGTGAAAGCGACGTG registered a PBM binding z-score of 0.195.
